Laboratory results taken from article PMC11006913.
Where a chain is given by its changes, count along the chain named.

Tests used:
Assay in all cases: PBM; 200 nM protein, PBS
Conditions in all cases: dsDNA, one strand shown
[1] = target: T1, SIX6 (Homo sapiens, UniProt O95475 114-200, L167I)
T1 sequence: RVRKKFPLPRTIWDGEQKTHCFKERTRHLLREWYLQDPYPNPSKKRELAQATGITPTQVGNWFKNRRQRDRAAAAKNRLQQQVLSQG

[2] = target: T2, SIX6 (Homo sapiens, UniProt O95475 114-200, L143V)
T2 sequence: T1 sequence with L30V, I54L

[3] = target: T3, SIX6 (Homo sapiens, UniProt O95475 114-200, H141N)
T3 sequence: T1 sequence with H28N, I54L

[4] = target: T4, SIX6 (Homo sapiens, UniProt O95475 114-200, T165P)
T4 sequence: T1 sequence with T52P, I54L

[5] = target: T5, SIX6 (Homo sapiens, UniProt O95475 114-200, L167M)
T5 sequence: T1 sequence with I54M

[6] = target: T6, SIX6 (Homo sapiens, UniProt O95475 114-200, L143M)
T6 sequence: T1 sequence with L30M, I54L

[7] = target: T7, SIX6 (Homo sapiens, UniProt O95475 114-200, L143I)
T7 sequence: T1 sequence with L30I, I54L

[8] = target: T8, SIX6 (Homo sapiens, UniProt O95475 114-200, T165G)
T8 sequence: T1 sequence with T52G, I54L

[9] = target: T9, SIX6 (Homo sapiens, UniProt O95475 114-200, T139Q)
T9 sequence: T1 sequence with T26Q, I54L

[10] = target: T10, SIX6 (Homo sapiens, UniProt O95475 114-200, T165A)
T10 sequence: T1 sequence with T52A, I54L

[11] = target: T11, SIX6 (Homo sapiens, UniProt O95475 114-200, L167V)
T11 sequence: T1 sequence with I54V

[12] = target: T12, SIX6 (Homo sapiens, UniProt O95475 114-200)
T12 sequence: T1 sequence with I54L

[13] = target: T13, SIX6 (Homo sapiens, UniProt O95475 114-200, T165I)
T13 sequence: T1 sequence with T52I, I54L

Sequence | binding signal [1] | binding signal [2] | binding signal [3] | binding signal [4] | binding signal [5] | binding signal [6] | binding signal [7] | binding signal [8] | binding signal [9] | binding signal [10] | binding signal [11] | binding signal [12] | binding signal [13]
GTGTATCA | 11.5 upbm affinity estimate (log intensity, higher = more binding, comparable within an allelic series) | 10.5 upbm affinity estimate (log intensity, higher = more binding, comparable within an allelic series) | 11.4 upbm affinity estimate (log intensity, higher = more binding, comparable within an allelic series) | 9.86 upbm affinity estimate (log intensity, higher = more binding, comparable within an allelic series) | 10.9 upbm affinity estimate (log intensity, higher = more binding, comparable within an allelic series) | 11.2 upbm affinity estimate (log intensity, higher = more binding, comparable within an allelic series) | 10.5 upbm affinity estimate (log intensity, higher = more binding, comparable within an allelic series) | 11.5 upbm affinity estimate (log intensity, higher = more binding, comparable within an allelic series) | 11.4 upbm affinity estimate (log intensity, higher = more binding, comparable within an allelic series) | 11.4 upbm affinity estimate (log intensity, higher = more binding, comparable within an allelic series) | 11.2 upbm affinity estimate (log intensity, higher = more binding, comparable within an allelic series) | 11.3 upbm affinity estimate (log intensity, higher = more binding, comparable within an allelic series) | 11.2 upbm affinity estimate (log intensity, higher = more binding, comparable within an allelic series)
AAGATATC | 11.2 upbm affinity estimate (log intensity, higher = more binding, comparable within an allelic series) | 10.4 upbm affinity estimate (log intensity, higher = more binding, comparable within an allelic series) | 11.2 upbm affinity estimate (log intensity, higher = more binding, comparable within an allelic series) | 10.1 upbm affinity estimate (log intensity, higher = more binding, comparable within an allelic series) | 10.7 upbm affinity estimate (log intensity, higher = more binding, comparable within an allelic series) | 11 upbm affinity estimate (log intensity, higher = more binding, comparable within an allelic series) | 10.3 upbm affinity estimate (log intensity, higher = more binding, comparable within an allelic series) | 11.1 upbm affinity estimate (log intensity, higher = more binding, comparable within an allelic series) | 11.1 upbm affinity estimate (log intensity, higher = more binding, comparable within an allelic series) | 11 upbm affinity estimate (log intensity, higher = more binding, comparable within an allelic series) | 11 upbm affinity estimate (log intensity, higher = more binding, comparable within an allelic series) | 10.9 upbm affinity estimate (log intensity, higher = more binding, comparable within an allelic series) | 10.9 upbm affinity estimate (log intensity, higher = more binding, comparable within an allelic series)
TGATATCA | 11.6 upbm affinity estimate (log intensity, higher = more binding, comparable within an allelic series) | 10.5 upbm affinity estimate (log intensity, higher = more binding, comparable within an allelic series) | 11.6 upbm affinity estimate (log intensity, higher = more binding, comparable within an allelic series) | 9.86 upbm affinity estimate (log intensity, higher = more binding, comparable within an allelic series) | 11 upbm affinity estimate (log intensity, higher = more binding, comparable within an allelic series) | 11.4 upbm affinity estimate (log intensity, higher = more binding, comparable within an allelic series) | 10.5 upbm affinity estimate (log intensity, higher = more binding, comparable within an allelic series) | 11.6 upbm affinity estimate (log intensity, higher = more binding, comparable within an allelic series) | 11.6 upbm affinity estimate (log intensity, higher = more binding, comparable within an allelic series) | 11.6 upbm affinity estimate (log intensity, higher = more binding, comparable within an allelic series) | 11.6 upbm affinity estimate (log intensity, higher = more binding, comparable within an allelic series) | 11.3 upbm affinity estimate (log intensity, higher = more binding, comparable within an allelic series) | 11.4 upbm affinity estimate (log intensity, higher = more binding, comparable within an allelic series)
CGCAAGCG | 8.99 upbm affinity estimate (log intensity, higher = more binding, comparable within an allelic series) | 9.04 upbm affinity estimate (log intensity, higher = more binding, comparable within an allelic series) | 8.99 upbm affinity estimate (log intensity, higher = more binding, comparable within an allelic series) | 9.04 upbm affinity estimate (log intensity, higher = more binding, comparable within an allelic series) | 9.02 upbm affinity estimate (log intensity, higher = more binding, comparable within an allelic series) | 9.01 upbm affinity estimate (log intensity, higher = more binding, comparable within an allelic series) | 9.04 upbm affinity estimate (log intensity, higher = more binding, comparable within an allelic series) | 8.96 upbm affinity estimate (log intensity, higher = more binding, comparable within an allelic series) | 9.04 upbm affinity estimate (log intensity, higher = more binding, comparable within an allelic series) | 8.95 upbm affinity estimate (log intensity, higher = more binding, comparable within an allelic series) | 8.92 upbm affinity estimate (log intensity, higher = more binding, comparable within an allelic series) | 9.01 upbm affinity estimate (log intensity, higher = more binding, comparable within an allelic series) | 8.97 upbm affinity estimate (log intensity, higher = more binding, comparable within an allelic series)
AGTATCAT | 11.5 upbm affinity estimate (log intensity, higher = more binding, comparable within an allelic series) | 10.5 upbm affinity estimate (log intensity, higher = more binding, comparable within an allelic series) | 11.5 upbm affinity estimate (log intensity, higher = more binding, comparable within an allelic series) | 9.89 upbm affinity estimate (log intensity, higher = more binding, comparable within an allelic series) | 10.9 upbm affinity estimate (log intensity, higher = more binding, comparable within an allelic series) | 11 upbm affinity estimate (log intensity, higher = more binding, comparable within an allelic series) | 10.6 upbm affinity estimate (log intensity, higher = more binding, comparable within an allelic series) | 11.5 upbm affinity estimate (log intensity, higher = more binding, comparable within an allelic series) | 11.4 upbm affinity estimate (log intensity, higher = more binding, comparable within an allelic series) | 11.4 upbm affinity estimate (log intensity, higher = more binding, comparable within an allelic series) | 11.3 upbm affinity estimate (log intensity, higher = more binding, comparable within an allelic series) | 11.2 upbm affinity estimate (log intensity, higher = more binding, comparable within an allelic series) | 11.2 upbm affinity estimate (log intensity, higher = more binding, comparable within an allelic series)
CGGGGACC | 8.99 upbm affinity estimate (log intensity, higher = more binding, comparable within an allelic series) | 8.83 upbm affinity estimate (log intensity, higher = more binding, comparable within an allelic series) | 8.99 upbm affinity estimate (log intensity, higher = more binding, comparable within an allelic series) | 8.96 upbm affinity estimate (log intensity, higher = more binding, comparable within an allelic series) | 8.97 upbm affinity estimate (log intensity, higher = more binding, comparable within an allelic series) | 8.88 upbm affinity estimate (log intensity, higher = more binding, comparable within an allelic series) | 8.86 upbm affinity estimate (log intensity, higher = more binding, comparable within an allelic series) | 8.9 upbm affinity estimate (log intensity, higher = more binding, comparable within an allelic series) | 8.95 upbm affinity estimate (log intensity, higher = more binding, comparable within an allelic series) | 8.92 upbm affinity estimate (log intensity, higher = more binding, comparable within an allelic series) | 8.99 upbm affinity estimate (log intensity, higher = more binding, comparable within an allelic series) | 8.89 upbm affinity estimate (log intensity, higher = more binding, comparable within an allelic series) | 8.91 upbm affinity estimate (log intensity, higher = more binding, comparable within an allelic series)
